Compound activity deposited in PubChem BioAssay by several laboratories.
In the library only some 3.8% were active in any assay of this set; here they are far more common.
TIM10 inh = growth inhibitors of isogenic TIM10 control yeast, primary screen, counter-screen for tim10-1 yeast inhibitor project, luminescence, uHTS. inhibition, % at 10 µM. AID 463195, 2010. 330,000 tested, 1.4% active. S. cerevisiae TIM10 strain growth, BacTiter-Glo luminescence, 24 h;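 active = inhibition of 40% or more at the single tested concentration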;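 note: wild-type TIM10 isogenic control strain grown at permissive 25 °C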
tim23-1 inh = growth inhibitors of tim23-1 mutant yeast, primary screen, luminescence, uHTS. S. cerevisiae tim23-1 growth, BacTiter-Glo luminescence, 24 h. inhibition, % at 20 µM. 330,000 tested, 1.3% active. AID 463212, 2010;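 active = growth inhibition of the mutant yeast at or above 50%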;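 note: temperature-sensitive mutant grown at 25 °C; plate controls were DMSO-treated mutant yeast for no effect and medium wells lacking yeast for full effect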
tim10-1 inh = growth inhibitors of tim10-1 mutant yeast, primary screen, luminescence, uHTS. S. cerevisiae tim10-1 ts strain growth, BacTiter-Glo, 24 h. inhibition, % at 20 µM. 330,000 tested, 2.2% active;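 active = inhibition of at least 40%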;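 note: mutant grown at 25 °C; 0% = DMSO wells with yeast and 100% = wells holding no yeast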
NALP3 yeast inh = NALP3 inflammasome inhibitors in reconstituted yeast, primary screen, luminescence, uHTS | inhibition, % at 10 µM | 330,000 tested, 0.39% active | Yeast reconstituted NLRP3/ASC/caspase-1, beta-gal luminescence, 24 h;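 active = inhibition of 50% or more; inactive = inhibition below 50%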;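 note: plate controls were induced DMSO wells for no effect and uninduced yeast grown without galactose for full effect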
Yeast superoxide = reduction of superoxide in aged yeast, primary screen, HTS. S. cerevisiae aged cells, superoxide DHE fluorescence; hits give low values. 330,000 tested, 0.18% active. AID 2690, 2010. superoxide response (% of plate mean), % at 10 µM;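 active = superoxide response under a set limit, about three screen SD below normal, cut at about 65% in these data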;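 note: yeast aged for seven days with compound at 30 °C before DHE staining; 100% = average MFI of all compound-treated wells on the plate with controls excluded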
tim10-1 confirm = growth inhibitors of tim10-1 mutant yeast, confirmation, single concentration, luminescence, S. cerevisiae; shares compounds with tim10-1 inh; S. cerevisiae tim10-1 ts strain growth, BacTiter-Glo, 24 h; inhibition, % at 20 µM; 7,400 tested, 56% active; AID 463213, 2010;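 active = inhibition of yeast growth at or above a set limit in either of two repeat tests at 20 µM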;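 note: tim10-1 mutant grown at permissive 25 °C to find synthetic lethal compounds; 0% = DMSO yeast wells and 100% = medium wells without yeast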
Active calls of the source: *; nt = no result shown.

SMILES | TIM10 inh | tim23-1 inh | tim10-1 inh | NALP3 yeast inh | Yeast superoxide | tim10-1 confirm
O=C(ON=C1CCN(S(=O)(=O)c2ccccc2)CC1)c1ccc(F)cc1 | 37 | 46 | 52* | -2 | 101 | 54*
Cc1ccc(NC(=O)Cc2ccsc2)cc1S(=O)(=O)N1CCOCC1 | 0 | 3 | -9 | 2 | 92 | nt
O=C(NCCC1=CCCCC1)C1CCCN(c2nc3ccccc3o2)C1 (configuration not stated) | 14 | 35 | 49* | 19 | 115 | 35*
Cc1ccc(-c2nc3cccnc3s2)cc1NS(C)(=O)=O | 2 | 13 | 44* | 7 | 90 | -7
O=C1Nc2ccccc2/C1=C/c1cnc(-c2ccccc2)[nH]1 | 3 | -3 | -2 | 23 | 90 | nt
COc1cc(CC(NC(C)=O)C(=O)NC2CCN(S(=O)(=O)c3ccc(NC(C)=O)cc3)CC2)cc(OC)c1 (configuration not stated) | -17 | 2 | 8 | 12 | 97 | nt
Cc1ccccc1NC(=S)NCCSc1ccc(Cl)cc1 | 25 | 30 | 47* | 23 | 106 | 26
COC(=O)[C@H](Cc1ccc(O)cc1)NC(=O)Cn1cnc2c(NCc3ccccc3)ncnc21 | -19 | 6 | -5 | nt | 96 | nt
Cc1ccc(S(=O)(=O)N2CCN(Cc3ccccc3C(F)(F)F)CC2)cc1 | -11 | 16 | 13 | 20 | 87 | nt
Cc1nc(NC(=O)CSc2cc(C)c3ccccc3n2)c(Cl)cc1Cl | 22 | 42 | 41* | 36 | 107 | 24
O=C1CCCN1S(=O)(=O)c1ccc(F)cc1 | -10 | -14 | -18 | 6 | 95 | nt
COc1ccc(S(=O)(=O)Cc2ccc(C(=O)NC3CCC(C)CC3)o2)cc1 (configuration not stated) | 12 | 23 | 40* | 4 | 95 | 6
O=c1c2ccccc2c(C=Nc2ccccc2O)c(O)n1-c1nccs1 | -7 | -2 | 6 | 6 | 88 | nt
C/C(=N\NC(=S)NC(C)C)c1ccccc1OC(F)F | 25 | 26 | 41* | 10 | 94 | 30*
COc1ccccc1-c1nnc(NC(=O)c2ccc(S(=O)(=O)N(C)C)cc2)o1 | 5 | 0 | 13 | 3 | 90 | nt
CCOC(=O)c1sc(=NC(=O)/C=C/c2ccccc2)n(C)c1C | -10 | -1 | 7 | -2 | 96 | nt
Cc1ccc(C(=O)NN2CCOCC2)cc1 | -8 | -7 | 11 | -13 | 108 | nt
C=CCNC(=S)NNc1nc2c(c(=O)[nH]1)C1(CCCC1)Cc1ccccc1-2 | 34 | 37 | 48* | -17 | 114 | 38*
Cc1ccc(-n2ncc3c2CC(C)(C)CC3NC(=O)c2ccccn2)cc1 (configuration not stated) | 13 | 49 | 53* | 9 | 104 | 12
CCOC(=O)CN1N=C(c2ccc(Cl)cc2)CCC1=O | -4 | 10 | 19 | 8 | 111 | nt
Nc1nc2ccc(S(=O)(=O)N3CCCCC3)cc2s1 | 2 | 15 | 40* | 17 | 91 | 20
Cc1sc2ncnc(N3CCCCC3C)c2c1C (configuration not stated) | 6 | 28 | 42* | 23 | 91 | 22
COc1ccc(CNC(=O)COc2cc3c(c4oc(=O)cc(C)c24)CCC(C)(C)O3)cc1OC | 6 | 4 | 10 | 9 | 124 | nt
Cc1ccc(S(=O)(=O)CCC(=O)OCC(=O)c2cc(C)ccc2C)cc1 | -2 | 3 | -2 | 6 | 96 | nt
CC(=O)Nc1ccc(NC(=O)C(C)NC(C)c2cccc3ccccc23)cc1 (configuration not stated) | -4 | 1 | -10 | 9 | 92 | nt
SMILES | TIM10 inh | tim23-1 inh | tim10-1 inh | NALP3 yeast inh | Yeast superoxide | tim10-1 confirm
COc1ccccc1C(=O)Nc1ccc(S(=O)(=O)N2CCCCC2)cc1 | 26 | 13 | 48* | 8 | 99 | 40*
CC(=O)NC(CCS(C)(=O)=O)C(=O)Nc1cc(Cl)ccc1Cl (configuration not stated) | -11 | 11 | 8 | 11 | 113 | nt
Cc1ccc(-c2csc3ncnc(-n4cnc5ccccc54)c23)cc1 | 24 | 43 | 39 | 22 | 101 | nt
COC(=O)NNC(=O)COc1ccc2ccccc2c1Br | 22 | 30 | 45* | 10 | 101 | 25
CCOc1ccccc1NC(=O)NNC(=O)COc1cccc(C)c1C | 4 | 8 | 4 | 1 | 97 | nt
O=C(C(Cc1ccccc1)n1cccc1)N1CCCCC1 (configuration not stated) | 6 | 11 | 21 | 16 | 120 | nt
Cc1ccccc1-n1c(SCC(=O)Nc2ccccc2Cl)nc2n[nH]c(C)c2c1=N | 26 | 28 | 42* | -3 | 81 | 11
Cc1ccnc(NC(=O)C2CCCN(S(=O)(=O)c3ccc4[nH]c(=O)ccc4c3)C2)c1 (configuration not stated) | -9 | 4 | 6 | 8 | 98 | nt
CC(=O)N1CCCC(N2CCN(c3cccc(C(F)(F)F)c3)CC2)C1 (configuration not stated) | -4 | 1 | -23 | 9 | 101 | nt
COc1ccc(N2C(=O)NC(NC(=O)c3cccnc3)(C(F)(F)F)C2=O)cc1 (configuration not stated) | -4 | 8 | 5 | 5 | 111 | nt
O=C(Nc1cc2c(cc1Br)OCCO2)c1ccc(=O)[nH]c1 | 2 | 7 | 2 | 6 | 92 | nt
CCOC(=O)C1=C(O)/C(=C\c2ccc(CNC(=O)C(=O)Nc3ccccc3)o2)N=C1C | -4 | -12 | -25 | 10 | 112 | nt
Cc1cc(C)cc(OCC(=O)OCC(=O)N(CC(C)C)c2c(N)n(Cc3ccccc3)c(=O)[nH]c2=O)c1 | 3 | -1 | 0 | 7 | 107 | nt
O=c1[nH]c(NNC(=S)NCc2ccccc2)nc2c1C1(CCCCC1)Cc1ccccc1-2 | 32 | 21 | 43* | 4 | 106 | 30
O=C(NCc1ccco1)c1cccn2c(=O)c3sccc3nc12 | 21 | 16 | 40* | 3 | 87 | 19
Fc1ccc(NCc2nnc(SCc3ccccc3)o2)cc1 | 11 | 8 | 11 | 25 | 101 | nt
N/C(=N\OC(=O)c1ccccc1Cl)c1cccc([N+](=O)[O-])c1 | 28 | 23 | 50* | 34 | 98 | 66*
Brc1ccc(-c2nn3c(Cc4ccccc4)nnc3s2)o1 | 23 | 20 | 42* | 23 | 97 | 11
CCc1c(C)nc(SCC(=O)CC(=O)OC(C)C)c(C#N)c1C | 27 | 42 | 44* | 15 | 86 | 31
COCC1CCN(C(=O)c2cc(COc3ccc4c(c3)CCCC4)on2)C1 (configuration not stated) | 12 | 24 | 40* | 29 | 88 | 20
